Screening results from PubChem BioAssay.
KKLEB cytotox: cytotoxicity in KKLEB CF airway cells, primary screen, cytotoxicity control for CF NF-kB inhibitor project, cell-based, uHTS, fluorescence assay plates; KKLEB CF airway cells viability, ATPlite luminescence, overnight; active compounds read low; cells stimulated with P. aeruginosa culture filtrate; activity change (cytotoxicity), % at 5 µM; AID 602141, 2011; hit rate 0.36% among 360,000;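 active means corrected activity change at or below -50% at 5 µM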
HSP90 inh: HSP90 inhibitors, primary screen, cell lysate, luminescence. hit rate 0.91% among 290,000. AID 1789, 2009. Rabbit reticulocyte lysate, luciferase refolding luminescence, 3 h. Heat shock protein HSP 90 (rabbit reticulocyte lysate; luciferase refolding). inhibition, % at 5.6 µM;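 active means inhibition above the screen-wide mean plus 3 SD, computed separately per campaign, cut at about 16% in these data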;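 further: 0% = DMSO wells and 100% = 60 µM geldanamycin wells; inhibitors lower the luminescence because luciferase stays unfolded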
CF NFkB block: inhibitors of PAF-induced NF-kB signaling, primary screen, cell-based, GFP fluorescence, uHTS. AID 588850, 2011. inhibition, % at 5 µM. KKLEB NF-kB-GFP reporter, GFP fluorescence overnight. hit rate 0.86% among 360,000;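 active means at least 50% inhibition at 5 µM, scaled per plate between neutral and stimulator controls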;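 further: PAF is a Pseudomonas aeruginosa culture filtrate used as stimulus; plate controls were PAF-stimulated DMSO wells for no effect and unstimulated DMSO wells for full effect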
Mdm2-MdmX inh: inhibitors of human Mdm2-MdmX association, primary screen, cell-based, luminescence, split luciferase, SaOS-2, uHTS | Protein Mdm4 (Homo sapiens) + E3 ubiquitin-protein ligase Mdm2 (Homo sapiens), … | SaOS-2 split-luciferase Mdm2/MdmX complementation | inhibition, % at 8 µM | hit rate 3% among 330,000;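 active means inhibition of at least 50% at 8 µM in the primary screen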
Peg3 prom inh: Peg3 promoter-driven luciferase inhibitors, primary screen, cell-based, HeLa, luciferase luminescence; HeLa PEG-Prom luciferase reporter, overnight; inhibition, % at 20 µM; hit rate 1.7% among 360,000; AID 588405, 2011;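 active means inhibition of at least 50% at 20 µM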
LGR2 inh: inhibitors of bursicon-induced LGR2 CRE-luciferase signal, primary screen, cell-based, HEK293, CRE-luciferase reporter, bursicon stimulation; Drosophila bursicon receptor LGR2 (rickets); bursicon-stimulated, 4 h; inhibition, % at 9.99 µM; hit rate 0.35% among 380,000; AID 720647, 2013;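 active means drop in luminescence signal, shown as inhibition above about 50% in the replicate tests, limit read from the data, passing the limit was not always enough; inconclusive means probably only some replicates passing the limit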;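 further: agonist challenge used bursicon conditioned medium at about half maximal strength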
Mdm2-MdmX conf: Mdm2-MdmX complex disruptors, retested hits, confirmation, luminescence, single concentration | Mdm2-MdmX binding, luminescent assay | AID 489028, 2010 | shares compounds with Mdm2-MdmX inh | hit rate 55% among 10,000 | inhibition, % at 8 µM; in the data active means inhibition above about 40%
Full FLuc ctr: full-length luciferase signal inhibition, confirmation, counter-screen for Mdm2/MdmX interaction inhibitor project, cell-based, single concentration, SaOS-2. shares compounds with Mdm2-MdmX inh. SaOS-2 full-length luciferase counterscreen, luminescence. inhibition, % at 8 µM. hit rate 77% among 6,200;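 active means mean inhibition at 8 µM reaching about 37%, which flags the compound as non-specific, limit read from the data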;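 further: p53-null SaOS-2 cells with luciferase driven by a doxycycline-inducible promoter; compound on cells about two nights before reading with doxycycline added after day one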
* = called active by the depositor; u = inconclusive; x = no result shown. Most compounds without a hit are left out; they make up all but 3.6% or so of the library.

SMILES	KKLEB cytotox	HSP90 inh	CF NFkB block	Mdm2-MdmX inh	Peg3 prom inh	LGR2 inh	Mdm2-MdmX conf	Full FLuc ctr
COc1ccc(Cn2c3ccc(OC)cc3c3nc4ccccc4nc32)cc1	-12.7	-4.1	-5.0	51.4*	16.2	5.8	24.4	x
C[C@H]1CN([C@@H](C)CO)C(=O)Cc2cc(NS(=O)(=O)c3ccc(F)cc3)ccc2O[C@H]1CN(C)S(=O)(=O)c1ccc(Cl)cc1	x	x	x	x	x	23.2	x	x
Cc1ccccc1-c1cnc2c(c1)C(=O)N([C@H](C)CO)C[C@H](C)[C@@H](CN(C)C(=O)CC1CC1)O2	x	x	x	x	x	-1.3	x	x
COc1ccc2ccc(O)c(CN3CCN(S(=O)(=O)c4cc([N+](=O)[O-])ccc4C)CC3)c2c1	-8.0	x	26.0	26.3	3.8	-3.1	x	x
CCOc1ccc(C(=O)Nc2ccc(NC(=O)c3ccco3)c(Cl)c2)cc1Cl	-11.8	1.5	11.3	61.9*	9.9	x	49.2*	93.7*
CCN1CCN(c2ccc(S(=O)(=O)N3CCCCC3)cc2NC(=O)c2ccccc2)CC1	17.2	x	-9.1	26.3	12.7	-2.1	x	x
O=C(Nc1ccc(F)c(Cl)c1)Nc1csc2ccccc12	-28.3	-1.0	44.2	93.7*	-48.8	8.8	58.0*	35.0
Cc1cc(C(=O)OCC(=O)NCc2ccco2)c(C)n1-c1ccc(F)cc1	-14.1	-1.7	16.0	56.2*	-22.1	x	52.1*	66.3*
CC1(C)Cc2c(sc(NC(=O)COc3cccc4ccccc34)c2C#N)C(C)(C)N1	-21.7	4.3	-28.7	98.3*	90.4*	x	99.5*	50.5*
CCN(CC)S(=O)(=O)c1ccc(Cl)c(NC(=S)NC(=O)C2CCCC2)c1	5.6	x	1.6	50.3*	35.6	12.7	15.2	x
Cc1ccccc1/C(N)=N/OC(=O)c1ccc(F)cc1	-5.9	-3.3	7.3	65.1*	-166.3	-29.7	-2.8	x
CCc1ccc(NC(=O)c2nc(S(=O)(=O)Cc3ccccc3)ncc2Cl)cc1	-96.8*	0.2	91.3*	98.9*	100.7*	3.3	84.5*	50.5*
COc1cccc2sc(N3CCN(C(=O)c4ccc([N+](=O)[O-])o4)CC3)nc12	1.1	x	-11.9	21.7	-3.1	x	x	x
Cc1c(C(=O)OC/C(O)=C(\C#N)c2nc3ccccc3[nH]2)oc2ccc(Br)cc12	-26.4	-0.2	33.9	84.6*	17.4	-10.5	14.3	x
O=C(C[C@@H]1C=C[C@@H](NC(=O)Cc2ccccn2)[C@H](CO)O1)NCCc1ccccc1	x	x	x	x	x	-4.6	x	x
CO[C@@H]1CN(C)C(=O)c2ccc(NC(=O)C3CCOCC3)cc2OC[C@H](C)N(C(=O)c2ccccc2)C[C@@H]1C	x	x	x	x	x	2.9	x	x
O=C(Cc1csc(Nc2nc(=S)[nH]c3ccccc23)n1)NCc1ccc(Cl)cc1	-40.8	-2.8	19.1	73.6*	31.2	x	5.8	x
O=C(CCCl)Nc1nc2c(s1)CCc1ccccc1-2	-38.2	-2.0	-8.2	68.5*	54.5*	8.3	61.5*	24.6
Nc1nc(N)c2cc(Sc3ccc4ccccc4c3)ccc2n1	-16.4	4.9	34.8	100.2*	106.6*	18.5	61.5*	37.5*
O=C(NCC1CC1)[C@H]1[C@H](CO)[C@H]2Cn3c(ccc(-c4cccnc4)c3=O)[C@@H]1N2C(=O)C1CCC1	x	x	x	x	x	-21.2	x	x
COC(=O)COc1ccc(NC(=O)Cn2nc(-c3ccccc3)c3ccccc3c2=O)cc1	-2.7	3.5	6.7	81.5*	-11.2	-10.8	48.9*	89.3*
Cc1ccc(S(=O)(=O)N(C)C[C@@H]2Oc3c(NC(=O)Nc4ccc5c(c4)OCO5)cccc3C(=O)N([C@H](C)CO)C[C@@H]2C)cc1	x	x	x	x	x	11.2	x	x
Cc1ccc(Nc2c(-c3ccccn3)nc3cccc(C)n23)cc1	-35.1	-0.8	24.3	86.7*	34.9	32.9	90.6*	21.3
CCOc1ccc(-n2c(SCC(=O)Nc3ccc(Br)cc3)nc3n[nH]c(C)c3c2=N)cc1	-32.2	3.5	17.1	52.8*	32.8	8.5	41.4*	66.6*
CCOc1ccccc1N(CC(=O)NCCc1ccc(OC)cc1)S(=O)(=O)c1ccc(C)cc1	19.4	x	-30.6	x	14.0	-12.2	x	x
SMILES	KKLEB cytotox	HSP90 inh	CF NFkB block	Mdm2-MdmX inh	Peg3 prom inh	LGR2 inh	Mdm2-MdmX conf	Full FLuc ctr
CCCNC(=O)Nc1ccc2c(c1)OC[C@@H](C)N(CCC)C[C@H](C)[C@H](OC)CN(C)C2=O	x	x	x	x	x	8.9	x	x
O=C(CSc1cccc2cccnc12)N1CCCC1	6.2	-1.9	-30.9	66.3*	35.8	x	3.5	x
O=C(NC1CCCC1)N[C@H]1CC[C@@H](CC(=O)N2CCOCC2)O[C@@H]1CO	x	x	x	x	x	10.5	x	x
Cc1ccc2oc(=O)c(/C=C(\O)c3ccccc3)nc2c1	-2.5	2.9	-7.6	-5.1	-18.4	-32.9	x	x
C[C@@H]1CN([C@@H](C)CO)C(=O)c2cccc(NS(=O)(=O)c3cn(C)cn3)c2O[C@@H]1CN(C)Cc1ccc(C(F)(F)F)cc1	x	x	x	x	x	5.7	x	x
Cc1cc2c(cc1C)-c1c(ssc1=Nc1ccc(S(N)(=O)=O)cc1)C(C)(C)N2	-39.9	7.7	35.4	62.4*	43.8	6.8	40.1*	44.0*
C[C@@H]1CN([C@H](C)CO)C(=O)Cc2cc(NC(=O)CCCCCC(=O)Nc3ccccc3N)ccc2O[C@H]1CN(C)C(=O)Nc1ccc(C(F)(F)F)cc1	x	x	x	x	x	-5.2	x	x
COc1ccc2c(c1)C(NC(=O)C(F)(F)F)CC2=O (stereo not drawn)	-0.4	-3.0	5.3	-26.5	-29.9	x	x	x
CCOC(=O)c1c(NC(=O)c2c(-c3ccccc3)noc2C)sc(C)c1-c1ccccc1	0.1	-0.4	-3.4	100.1*	5.1	x	93.3*	51.5*
COc1ccc(/C=C2\SC(=S)N(CCC(=O)Nc3cccc(O)c3)C2=O)cc1OC	-13.3	4.7	24.2	20.7	-28.1	-17.5	x	x
COc1ccc(/C=C2/CCc3ccccc3C2=O)cc1OC	-7.3	-5.0	22.7	-18.4	-198.6	-58.0	x	x
CCOC(=O)C1=C(N)n2c(s/c(=C\c3ccncc3)c2=O)=C(C(=O)OCC)C1c1ccncc1 (stereo not drawn)	-18.6	-1.2	-1.5	14.5	21.8	21.8	x	x
